Each structure is given as a SMILES string. The panel holds about 83,000 compounds, 20% with a hit somewhere; the sample as a whole holds those more often.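 Treatment: one concentration, 48 hours, 96-well format. Scoring: percent growth, with anything below 10 considered active.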 A number with no mark means an inactive call. Activity calls are given as the source filed them.

Drawing on PubChem BioAssay (NCI), this text covers growth for nine compounds.

Test in all cases: NCI-60 one-dose screen, 48 h (100 = growth as untreated, 0 = no growth, -100 = all killed)
Common to all, as to conditions: 10 µM unless noted

The subject of assay [1] is SR leukemia.
Assay [2] has as its system RPMI-8226 leukemia.
Assay [3] has as its system OVCAR-8 ovarian.
The test system of assay [4] is OVCAR-5 ovarian.
For assay [5], the system named is OVCAR-4 ovarian.
Assay [6] relates to SK-OV-3 ovarian.
For assay [7], the system named is IGROV1 ovarian.
The subject of assay [8] is OVCAR-3 ovarian.
For assay [9], the system named is NCI/ADR-RES ovarian.
Assay [10] has as its system T-47D breast.
Assay [11] deals with BT-549 breast.
The subject of assay [12] is MDA-MB-435 melanoma.
Assay [13] has as its system MCF7 breast.
The subject of assay [14] is HCT-116 colon.
Assay [15] concerns HCC-2998 colon.
The test system of assay [16] is KM12 colon.
Assay [17] deals with MDA-MB-468 breast.
For assay [18], the system named is HS 578T breast.
The subject of assay [19] is SW-620 colon.

Regarding `COc1cc(CNC(=O)/C=C/c2ccc3c(c2)OCO3)ccc1OCc1cn(-c2ccc([N+](=O)[O-])cc2)nn1`, the growth in assay [1] is 69.3%; in assay [2], 74.2%; in assay [3] it was 90.5%; in assay [4], 97.7%; in assay [5], 75.7%; in assay [6] it was 99.3%. In addition, the growth in [7] was 107%; in assay [8], 108%; in assay [9], 86.7%; in assay [10], 65.5%; in assay [11], 71.9%; in assay [12], 101%. The growth in assay [13] was 81.8%; in assay [14], 85.3%; in assay [15], 104%; in assay [16] it was 100%; in assay [17] it was 72.4%.

Consider `COc1cc(/C=C/C(=O)c2nnn(-c3ccc(Cl)cc3)c2C)cc(OC)c1OC`, for which the growth in [1] is 5.48% (active); in assay [2], -7.65% (active); in assay [3], 31.8%; in assay [4], 47.8%; in assay [5], 34.7%; in assay [6] it was 59.4%. Moreover, the growth in assay [7] is 59.3%; in assay [8], 22.9%; in [9], 8.27% (active); in assay [10] it was 43.2%; in [11], 36.8%; in [12] it was 2.83% (active). The growth in [13] was 8.67% (active); in assay [14], 26.2%; in assay [15] it was 23.1%; in assay [16], 20.8%; in assay [17], -20.7% (active).

Turning to `N#Cc1c(-c2ccccc2Cl)cc(-c2c[nH]c3ccccc23)[nH]c1=O`, the growth was 9.99% (active) in assay [1]; 70.7% in assay [2]; 87.4% in [3]; 82.1% in [4]; 69.6% in assay [5]; 87.8% in assay [6]. Further, the growth in [7] was 78.5%; in assay [8], 93.8%; in assay [9], 82.3%; in assay [10], 65%; in assay [11], 73.9%; in assay [12], 23.6%. Further, the growth in [13] is 50.9%; in [14], 52.4%; in [15], 73.1%; in assay [16], 71%; in assay [17] it was 20.7%.

On to `CC1=C(C(=O)OCc2ccccc2)C(c2c(O)cc(O)cc2O)n2c(nc3ccccc32)N1` (configuration not stated), for which the growth was 18.5% in assay [1]; 81.9% in [2]; 77.9% in assay [3]; 73.6% in assay [4]; 84% in assay [5]; 44.4% in [6]. The growth in [7] was 51%; in [8], 33.6%; in assay [9], 31%; in assay [10] it was 62.6%; in [11], 55%; in assay [12], 1.29% (active). Moreover, the growth in assay [13] was 25%; in assay [14], 26.1%; in assay [15] it was 86.4%; in assay [16], 46.3%; in assay [17], -27.4% (active).

Regarding `N#Cc1c(-c2ccccc2Cl)cc(-c2ccc3ccccc3c2)[nH]c1=O`, the growth in [1] was 48.9%; in assay [2], 61.5%; in [3], 12.2%; in assay [4], 44.1%; in assay [5] it was -46% (active); in assay [6], 52.1%. For the same compound, the growth in [7] is 48.2%; in assay [8], -7.55% (active); in assay [9], 13.4%; in assay [10], -21.3% (active); in assay [11] it was 3.43% (active); in assay [12] it was 61.7%. Further, the growth is 44.4% in assay [13]; 17.9% in assay [14]; 49.1% in assay [15]; 74.4% in assay [16]; 5.01% (active) in assay [17].

On to `O=C1/C(=C/C2=Cc3ccccc3OC2)SC(=S)N1c1ccccc1F`, for which the growth in assay [1] was 91%; in assay [2], 85.7%; in assay [3] it was 110%; in [4], 108%; in [5], 107%; in assay [6], 95.3%. Also, the growth in [8] is 109%; in assay [18], 105%; in [9], 109%; in assay [10], 95%; in assay [11], 77.8%; in assay [12] it was 108%. Also, the growth in [19] is 112%; in assay [13], 78.4%; in assay [14], 96.4%; in assay [15], 109%; in assay [16], 102%; in assay [17], 99%.

On to `CC1(c2cc3cc(Br)ccc3oc2=O)NC(=O)c2c(/C=C/C(=O)OC3CC4CCC3(C)C4(C)C)cccc2N1` (configuration not stated), for which the growth in assay [1] is 66.8%; in assay [2], 35.8%; in assay [3], 89%; in assay [4], 92.6%; in assay [5], 75.4%; in [6] it was 86.4%. The growth was 83.1% in assay [8]; 95.8% in assay [18]; 74% in assay [9]; 46.2% in assay [10]; 83.9% in assay [11]; 99.2% in assay [12]. Also, the growth in assay [19] was 89.1%; in assay [13], 50.6%; in assay [14], 53.8%; in assay [15], 95.9%; in [16] it was 72.8%; in [17], 13.4%.

For the compound `CCCCOc1ccc(NC(=O)c2sc3nc(C)ccc3c2N)cc1`, the growth in assay [1] was 19.1%; in assay [2], 32.4%; in assay [3] it was 5.4% (active); in [4] it was 20.1%; in assay [5], 1.32% (active); in assay [6], -15.9% (active). The growth in assay [7] is 17.7%; in assay [8] it was 15.5%; in assay [9], -39.3% (active); in assay [10] it was 15%; in assay [11] it was -11.6% (active); in assay [13] it was 18.1%. Also, the growth in [14] was -67.4% (active); in assay [15], 21.2%; in [16] it was 26.2%.

Turning to `C=Cn1cc(C(=O)O)c(=O)c2cc(F)c(N3CCN(c4nccc(-c5nccs5)n4)CC3)cc21`, the growth in assay [1] was -35.2% (active); in [2] it was -24% (active); in [3], 7.65% (active); in [4], -25.6% (active); in assay [5] it was 10.7%; in assay [6], -35.8% (active). Besides, the growth was -30.3% (active) in assay [7]; -4.52% (active) in assay [8]; -39.5% (active) in assay [9]; -1.23% (active) in [10]; -49.1% (active) in assay [11]; 0.211% (active) in assay [13]. In addition, the growth was -33.8% (active) in assay [14], -62.1% (active) in [15], -15% (active) in [16] and -61.9% (active) in assay [17].
